Rows were chosen to be rich in hits. Some 19% of all compounds tested hit in one or more screens of this group.
IL1B secr inh: inflammasome signaling inhibition, IL-1 beta readout | THP-1 LPS/ATP IL-1B secretion, AlphaLISA, 16 h; hits give low values | 4.7% of 360,000 active | AID 743279 | activity change, % at 57.5 µM; in the data active means activity change below about -50%; inconclusive means mostly about -30% to -49%; further: on the % scale 0 is the no-effect control and ±100 the full control effect
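Secreted IL-1B measured by AlphaLISA bead assay after 16 h compound exposure of THP-1 cells; compounds (final up to 57.5 uM) added 1 h before LPS (250 ng/mL) and ATP (1.25 mM) stimulation; lower signal means less secretion.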
HepG2 tox: counter-screen for TGF-b inhibitors: cytotoxicity in HepG2 cells | HepG2 CAGA-GFP viability, ATP luminescence, 18 h | Potency, µM (series often up to 46.1 µM), for the others: top-dose activity change, negative = cytotoxicity, actives largely listed as cytotoxic | 0.76% of 410,000 active; further: potency means the concentration at half of the fitted maximal effect
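CellTiter-Glo luminescence gave cytotoxicity after 18 hours at 37 degrees C. The cells were HepG2 CAGA-GFP in 1% FBS DMEM, stimulated with 500 pg/mL TGF-beta after compound addition. %Activity was normalised to no-cell wells (complete cell-killing) and DMSO (no toxicity), and curves were fitted and classified.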
TDP1 cell CPT: DT40-hTDP1 cell growth loss with CPT. chicken DT40 Tdp1-/-;hTDP1 cells + 20 nM CPT, ATP luminescence, 48 h. Potency, µM (series often up to 46.2 µM), inactives show at the highest dose activity change, negative = growth inhibition, most hits filed as inhibitors. 12% of 420,000 active; further: potency means the concentration at half of the fitted maximal effect; on the % scale 0 is the no-effect control and ±100 the full control effect; nearly all actives have a fitted effect of over 55% in size
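Chicken DT40 Tdp1-/- cells complemented with human TDP1, 400 cells/well, exposed to compounds plus 20 nM camptothecin for at least 48 h at 37 C; viability read as ATP content by CellTiter-Glo luminescence.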
ASM inhibitor: blocks human secretory acid sphingomyelinase | AID 504937 | P17405 | placental ASM, HMU-PC fluorogenic substrate, 60 min | Potency, µM (series often up to 57.5 µM), for inactives: at the top dose activity change, negative = inhibition, hits mostly inhibitors | 0.006% of 340,000 active; further: potency means the concentration at half of the fitted maximal effect
Target sequence (P17405 47-631 limits assumed): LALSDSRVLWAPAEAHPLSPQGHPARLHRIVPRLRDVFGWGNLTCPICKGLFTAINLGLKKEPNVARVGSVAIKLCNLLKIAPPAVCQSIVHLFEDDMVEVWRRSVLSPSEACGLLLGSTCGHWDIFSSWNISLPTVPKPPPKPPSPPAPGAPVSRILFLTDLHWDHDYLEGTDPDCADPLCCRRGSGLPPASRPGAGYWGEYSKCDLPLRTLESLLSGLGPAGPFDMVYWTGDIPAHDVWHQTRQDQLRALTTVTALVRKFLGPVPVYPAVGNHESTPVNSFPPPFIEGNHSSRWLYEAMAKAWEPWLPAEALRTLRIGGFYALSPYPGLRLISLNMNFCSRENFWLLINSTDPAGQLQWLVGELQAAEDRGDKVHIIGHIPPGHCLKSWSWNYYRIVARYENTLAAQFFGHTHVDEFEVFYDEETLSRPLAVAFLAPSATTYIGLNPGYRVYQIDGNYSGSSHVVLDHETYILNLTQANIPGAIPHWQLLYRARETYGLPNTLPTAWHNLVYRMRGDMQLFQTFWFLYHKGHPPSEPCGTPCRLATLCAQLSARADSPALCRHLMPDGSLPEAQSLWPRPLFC
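qHTS format. ASM enzyme prepared from human placenta hydrolyses the fluorogenic substrate HMU-PC0 (9 uM final) over 60 min at 37 °C after a 10 min compound preincubation.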
TGFb inhibitor: TGF-b pathway inhibition; Potency, µM (highest dose often 46.1 µM), without a hit: at the top dose activity, negative = inhibition, usual class: inhibitors; 1.2% of 410,000 active; HepG2 CAGA-GFP TGF-b/SMAD3 reporter, GFP fluorescence, 18 h; TGF-beta stimulated, 500 pg/mL final; further: potency means the concentration at half of the fitted maximal effect; on the % scale 0 is the no-effect control and ±100 the full control effect; nearly all actives have a fitted effect of over 65% in size
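Read-out: total well GFP (ex488/em500-530) summed from mean per-cell fluorescence. Cells: HEPG2 CAGA-GFP, 1% FBS DMEM, 18 h at 37 degrees C with 500 pg/mL final TGF-beta. Unstimulated wells served as the full-inhibition control; stimulated DMSO wells = 0%.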
DT40 TDP1 no CPT: qHTS for Inhibitors of human tyrosyl-DNA phosphodiesterase 1 (TDP1): qHTS in cells in absence of CPT. DT40 Tdp1-/- hTDP1 cells, no CPT, ATP luminescence, 48 h. Potency, µM (doses to about 46.2 µM), without a hit: at the highest dose activity change, negative = growth inhibition, actives largely listed as inhibitors. 15% of 420,000 active; further: potency means the concentration at half of the fitted maximal effect; on the % scale 0 is the no-effect control and ±100 the full control effect; nearly all actives have a fitted effect of over 55% in size
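Cells were dispensed at 400 per well, compounds added by pin tool, plates incubated ≥48 hr at 37 °C, then CellTiter-Glo added for 30 min at room temperature before luminescence reading. Line: DT40 Tdp1-/- complemented with hTDP1; camptothecin omitted.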
* hit, by the source's call; ? = inconclusive; nt = no result shown. Unless noted, the call rests on the fitted dose curve; in most records, active means well fitted curve in the direction sought with a large enough effect; inconclusive means small, poorly fitted or top-dose-only effect, or another doubt; inactive means no such curve, though single readings can be large; an effect the other way counts as inactive or inconclusive.

SMILES	IL1B secr inh	HepG2 tox	TDP1 cell CPT	ASM inhibitor	TGFb inhibitor	DT40 TDP1 no CPT
Cc1ccc(S(=O)(=O)c2nc(-c3ccccc3)oc2SCC(=O)NC2CCCCC2)cc1	nt	0.3%	-19.2%	nt	2.8%	10.7%
COc1ccc(-c2cc(C(=O)N(C)Cc3cccc(OC)c3OC)c3ccccc3n2)cc1OC	-10.1	-11.2%	20.6µM*	105.1%	5.0%	14.6µM*
COc1cc(NC(=O)c2ccc([N+](=O)[O-])o2)ccc1NC(=O)c1ccco1	-26.7	3.6%	0.651µM*	-2.7%	1.12µM*	0.92µM*
COc1cc(S(=O)(=O)n2ccnc2C(C)C)ccc1Br	nt	-2.8%	9.6%	nt	-5.3%	-1.9%
C(=C\c1ccccn1)/c1ccccc1	nt	-32.2%	-6.2%	nt	?	-7.0%
Cc1noc(C)c1C(=O)Nc1ccccc1N1CCCC1	22.4	1.5%	?	2.5%	-1.6%	?
Clc1cc(Cl)c(OCC#CI)cc1Cl	nt	nt	1.68µM*	nt	nt	1.88µM*
CCOC(=O)c1c(OCC)[nH]c2c1cc(O)c1ccccc12	-18.2	-34.0%	16.4µM*	-18.9%	?	18.4µM*
COc1ccc(NC(=O)CSc2nc(N)c3cc4c(nc3n2)CCCC4)cc1	26.8	-0.5%	?	nt	-5.3%	14.6µM*
CCOC(=O)c1cc(-c2ccccc2)n(-c2cccc(C(=O)Nc3cccc(SC)c3)c2)c1C	nt	-4.6%	-12.7%	nt	0.0%	-9.5%
CCCCNCCOCCOc1ccc(C)cc1Br	-25.3	-44.9%	16.4µM*	nt	8.1%	23.1µM*
Cc1nc(N)nc(N)c1Oc1ccc(Cl)cc1	18.8	-10.8%	9.2µM*	-0.3%	4.8%	?
CNc1ccc(Br)cc(C(=O)/C=C/c2ccc(OC)cc2OC)c1=O	?	-2.8%	9.2µM*	0.9%	?	14.6µM*
CCCCc1ccc(S(=O)(=O)NC(=O)C2(C)CCN2C(=O)Cc2ccccc2)cc1 (configuration not stated)	14.9	3.4%	-15.2%	nt	3.3%	-14.9%
COc1ccc(CC(N)c2csc(NC(=O)c3ccccc3OC)n2)cc1 (configuration not stated)	-7.4	-49.1%	?	nt	-21.0%	-25.3%
O=C(NC(Cc1ccc2c(c1)OCO2)C(=O)NC(Cc1ccccc1)C(=O)O)c1ccccc1 (configuration not stated)	6.2	7.1%	-12.3%	1.3%	-7.8%	-12.3%
COc1ccc(N2CCN(C(=O)c3cc4c(-c5cccc(OC)c5)nn(C)c4s3)CC2)cc1	0.0	-11.2%	?	-29.3%	1.7%	14.6µM*
COc1ccc(OCCSc2nnc3sc4ccccc4n23)cc1	-79.2*	-18.4%	?	-4.3%	1.0%	?
Cc1ccc(C(=O)Nc2ccc3c(c2)CCC3)cc1S(=O)(=O)N1CCOCC1	?	1.6%	?	-9.0%	?	?
COc1ccc(-c2cnc(SCC(=O)Nc3ccc4c(c3)OCO4)n2Cc2ccco2)cc1	-73.2*	-0.6%	18.4µM*	-11.9%	?	18.4µM*
COC(=O)c1ccc(NC(=O)CC2C(=O)N(c3ccc(C)cc3)C(=O)N2Cc2ccc(OC)cc2)cc1 (configuration not stated)	nt	-18.8%	?	nt	-24.3%	?
CC(/C=N/NC(=O)c1nnn(-c2nonc2N)c1CN(C)C)=C\c1ccco1	-0.7	-9.3%	-19.0%	0.0%	10.7%	-21.9%
CCOC(=O)C1=CN(Cc2ccco2)S(=O)(=O)N(CC)C1c1ccccc1 (configuration not stated)	4.6	-22.0%	?	-7.1%	-1.0%	-22.3%
O=C(c1cccc(N2CCCC2=O)c1)N1CCN(c2ccc(F)cc2)CC1	3.5	5.1%	3.7%	2.2%	3.0%	17.2%
COc1ccc(C(CC(=O)N2CCCC2)c2c(OC)cc(OC)c3c(-c4ccccc4)cc(=O)oc23)cc1 (configuration not stated)	-15.6	-6.3%	?	-3.0%	?	16.4µM*
SMILES	IL1B secr inh	HepG2 tox	TDP1 cell CPT	ASM inhibitor	TGFb inhibitor	DT40 TDP1 no CPT
COc1cccc(C(=O)Nc2ccc(N3CCN(C(=O)c4cccs4)CC3)cc2)c1	-87.1*	-19.1%	2.31µM*	-0.6%	?	4.61µM*
O=C(CSc1n[nH]c(Cc2ccccc2)n1)Nc1ccccc1Br	4.9	0.3%	-12.4%	-3.1%	2.9%	?
COc1ccc(NS(=O)(=O)c2cccc(C(=O)O)c2)cc1	-28.3	0.3%	3.1%	6.9%	-1.4%	-3.5%
Cc1nc2ccc(C(=O)N3CCN(C(=O)c4ccco4)CC3)cn2c1N(C)C(=O)CCc1ccccc1	0.9	-0.5%	-1.3%	nt	-0.1%	-4.2%
COc1cccc(-c2nn(C)c3sc(C(=O)N4CCN(c5cccc(C(F)(F)F)c5)CC4)cc23)c1	nt	-3.3%	16.4µM*	nt	-15.0%	25.9µM*
COc1ccccc1N1CCN(Cc2nnc(-c3ccccc3C)o2)CC1	nt	-86.7%	-24.5%	nt	0.0%	?
Cc1ccc2c(=O)c(C(=O)c3cccc(Cl)c3)cn(CC(=O)NCc3ccc(F)cc3)c2n1	nt	3.4%	-21.1%	nt	-0.1%	?
O=C(Nc1scc(-c2ccccc2)c1C(=O)O)c1ccco1	-23.6	-4.0%	-1.3%	3.6%	-3.2%	?
CCCCNC(=O)C1(C)CCCCN1C(=O)c1oc2ccccc2c1C (configuration not stated)	21.4	-9.5%	14.6µM*	nt	-24.8%	10.3µM*
COc1cc(NC(=O)CCS(=O)(=O)c2nc(-c3ccc4c(c3)OCO4)cc(C(F)(F)F)n2)cc(OC)c1OC	nt	-25.8%	?	nt	-22.7%	16.4µM*
Cc1occc1C(=O)N(C)CC1CCCN(CCc2ccc(Cl)cc2)C1 (configuration not stated)	-21.7	-22.8%	?	nt	-2.0%	20.6µM*
COc1cc(-c2c(CCO)sc3ccccc23)cc(OC)c1OC	129.7	nt	6.51µM*	nt	nt	6.51µM*
CCOc1ccccc1C(=O)N1CCC(C(=O)c2ccc(F)cc2)CC1	-2.5	3.3%	?	4.1%	-3.4%	?
